# Reference: paper PMC4336329 (PLoS ONE, 2015)
# Out of some 310,000 compounds screened, about 14,000 (4.5%) showed an effect of 50% or more. Effects have a minus sign here. The sample as a whole holds a higher share of strong results than the screen did.
# Target: human ether-à-go-go-related gene (hERG) potassium channel (human, UniProt Q12809)
# Assay: primary screen, population patch clamp on CHO cells stably expressing hERG; higher = less effect of the substance
# 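Further: peak tail current of the secondary pulse compared with the same well before compound.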
# human ether-à-go-go-related gene (hERG) potassium channel, sequence (Q12809 whole entry, looked up): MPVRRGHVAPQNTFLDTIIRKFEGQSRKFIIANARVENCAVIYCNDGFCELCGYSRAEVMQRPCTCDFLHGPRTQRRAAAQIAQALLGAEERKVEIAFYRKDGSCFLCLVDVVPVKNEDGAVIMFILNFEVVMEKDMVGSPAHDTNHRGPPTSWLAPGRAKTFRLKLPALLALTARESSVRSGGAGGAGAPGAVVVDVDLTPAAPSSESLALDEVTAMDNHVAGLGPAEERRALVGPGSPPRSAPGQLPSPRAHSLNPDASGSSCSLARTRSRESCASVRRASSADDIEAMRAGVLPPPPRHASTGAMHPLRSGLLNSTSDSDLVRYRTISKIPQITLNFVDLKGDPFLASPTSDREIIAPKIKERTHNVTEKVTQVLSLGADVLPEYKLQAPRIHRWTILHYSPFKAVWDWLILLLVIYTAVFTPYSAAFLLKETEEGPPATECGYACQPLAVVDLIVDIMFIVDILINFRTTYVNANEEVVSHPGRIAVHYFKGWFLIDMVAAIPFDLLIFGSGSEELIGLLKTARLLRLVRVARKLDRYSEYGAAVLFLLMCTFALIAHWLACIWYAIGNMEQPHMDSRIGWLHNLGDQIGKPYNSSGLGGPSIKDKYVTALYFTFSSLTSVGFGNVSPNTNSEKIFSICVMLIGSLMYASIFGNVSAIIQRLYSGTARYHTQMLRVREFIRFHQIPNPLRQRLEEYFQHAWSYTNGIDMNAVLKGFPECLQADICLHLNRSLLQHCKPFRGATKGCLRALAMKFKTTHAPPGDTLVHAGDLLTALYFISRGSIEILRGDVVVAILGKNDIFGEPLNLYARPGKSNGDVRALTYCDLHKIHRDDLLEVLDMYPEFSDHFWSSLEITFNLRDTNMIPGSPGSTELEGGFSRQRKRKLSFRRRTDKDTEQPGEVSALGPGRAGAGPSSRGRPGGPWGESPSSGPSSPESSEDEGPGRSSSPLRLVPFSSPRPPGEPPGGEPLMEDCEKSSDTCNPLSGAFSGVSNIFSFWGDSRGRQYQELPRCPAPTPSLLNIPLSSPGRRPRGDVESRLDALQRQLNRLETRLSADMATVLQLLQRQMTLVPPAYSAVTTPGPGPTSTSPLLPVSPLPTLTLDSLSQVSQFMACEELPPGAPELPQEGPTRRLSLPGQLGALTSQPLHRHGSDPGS
row,Compound,"hERG current change (%, negative = inhibition) at 10uM [%]"
1,Cc1[nH]c2ccccc2c(=O)c1CN1CCCCCC1,-7.41
2,CC(C)C(C(=O)O)N1C(=O)/C(=C/c2cccn2C)SC1=S (centres unmarked),-0.129
3,O=C(N/N=C/C(Br)=C/c1ccccc1)C1CC1,32.2
4,Oc1ccccc1-[n+]1c(-c2ccccc2)cc(-c2ccccc2)cc1-c1ccccc1.[O-][Cl+3]([O-])([O-])[O-],-71.2
5,COc1ccc(/C=N/NC(=O)c2cccnc2)cc1O,11.1
6,N#CCCN1CCN(S(=O)(=O)c2ccc(S(=O)(=O)NC3CCCC3)cc2)CC1,-9.4
7,CCOCCCNC(=O)CCc1nnc2ccc(N3CCCCC3)nn12,11.1
8,Cc1ccc(CN2CC(C(=O)O)CC2=O)cc1 (centres unmarked),6.55
9,CCn1c(CNc2ccc(Cl)cc2)nnc1SCC(=O)OC1CCCCC1,-37
10,CN(Cc1ccc(OCC(O)CN(C)Cc2ccccc2)cc1)Cc1nccn1C (centres unmarked),-4.14
11,C=CCn1c(=O)c(C=Nc2cccnc2Cl)c(O)n(CCCC)c1=O,-5.65
12,CCCCCCOC(=O)C(C#N)c1nc2ccccc2nc1N1CCCCC1 (centres unmarked),1.37
13,COCC(C)NS(=O)(=O)c1ccccc1 (centres unmarked),12.7
14,O=C(Nc1ccc(Nc2ccccc2)cc1)c1c(F)c(F)c(F)c(F)c1F,22.9
15,Cc1cc(N2CCN(c3ccc(F)cc3)CC2)nc2cc(O)ccc12,-75.9
16,Nc1ncc(Br)cc1S(=O)(=O)NCCC(=O)N1CCN(c2ncccn2)CC1,-25.6
17,COc1ccc(-c2nc3ccccc3c(C(=O)Nc3ccc(S(=O)(=O)Nc4cc(C)on4)cc3)c2C)cc1,-7.09
18,O=C(Cn1nc(CNc2ccc(Cl)cc2)[n+]2c1CCCCC2)c1ccccc1.[Br-],9.17
19,CCCCCCOc1ccc(/C(C)=N/NC2=NCCN2)cc1,-19.9
20,O=C(NNc1cc(Cl)cc(Cl)c1)C1CCC1,21.9
21,COc1ccc(C(=O)Nc2ccc3ccccc3n2)c(OC)c1OC,17.8
22,CN1CCN(CCC(=O)Nc2ccc(OCc3ccccc3)cc2)CC1,-41.6
23,CCN(CC)S(=O)(=O)c1ccc(C)c(NC(=O)CN2CCN(C)CC2)c1.O=C(O)C(=O)O,-12.4

row,Compound,"hERG current change (%, negative = inhibition) at 10uM [%]"
1,COc1ccc2nc(N3CCCC3)[nH]c2c1.Cl,-15.7
2,Cc1nn(CC(=O)N2CCN(S(=O)(=O)c3ccccc3)CC2)c(C)c1[N+](=O)[O-],-10
3,CCn1cc([N+](=O)[O-])c(C(=O)N2N=C(c3ccc4ccccc4c3)CC2c2ccccc2O)n1 (centres unmarked),3.19
4,CC1(C)Cc2c(cnn2-c2ccc(F)cc2)C(NC(=O)Cn2cncn2)C1 (centres unmarked),7.61
5,COc1ccc(CCNS(=O)(=O)c2cc(/C=C/C(=O)O)ccc2C)cc1OC,8.58
6,CC(=O)c1ccc(NC(=S)N(C)C2CCN(C)CC2)cc1,-4.16
7,CCOC(=O)C1CCCCN1Cc1ccc(C(F)(F)F)cc1 (centres unmarked),7.75
8,CCC(CC)C(=O)NC12CC3CC(CC(C3)C1)C2,5.15
9,CSc1ccc(CN(C)C(=O)CSCC(=O)Nc2cc(C)on2)cc1,6.59
10,O=C(NC1CCCC1)c1ccc(CS(=O)(=O)Cc2ccccc2F)o1,-7.89
11,COc1ccc(N(CC(=O)NC(C)c2ccccc2)S(=O)(=O)c2ccc(C)cc2)cc1 (centres unmarked),-22.1
12,COc1ccc(S(=O)(=O)N(C)c2ccc(C(=O)NC3CCCC3)cc2)cc1,-83.7
13,COc1ccc(N2CCN(C(=O)C3CCCN(S(=O)(=O)c4ccc(C)cc4)C3)CC2)cc1 (centres unmarked),-53.4
14,COc1ccc(S(=O)(=O)N(CC(=O)N2CCN(C)CC2)C2CCCCC2)cc1OC,-7.66
15,O=C(CN1CCN(c2ccccn2)CC1)Nc1cc(C(F)(F)F)ccc1Cl,-3.6
16,CCN1CCN(CCOc2ccc(Cl)cc2)CC1.O=C(O)C(=O)O,-34.3
17,CCOc1ccc(NC(=O)/C=C/c2ccccc2)c([N+](=O)[O-])c1,-5.94
18,CCCc1ccc(Oc2cc(N3CCOCC3)nc(-c3ccccc3)n2)cc1,21.5
19,Cn1c(=O)c2c(ncn2CC(=O)OCC(=O)Nc2sccc2C(N)=O)n(C)c1=O,-10.1
20,CC(C)(Oc1ccc(CCNC(=O)c2ccc(-c3ccccc3)o2)cc1)C(=O)O,14
21,O=C(Cc1ccc(F)cc1)N1CCN(c2ccc([N+](=O)[O-])cc2)CC1,-69.5
22,Cc1ccc(NC(=S)NNC(=O)c2ccc(N3CCOCC3)c([N+](=O)[O-])c2)cc1Cl,6.24
23,C/C(=N\NC(=O)Cn1nc(C)cc1C)c1ccc([N+](=O)[O-])cc1,-17.6

row,Compound,"hERG current change (%, negative = inhibition) at 10uM [%]"
1,COc1ccc(CCNC(=O)c2cc3c(=O)n4ccccc4nc3n(Cc3ccco3)c2=N)cc1OC,-76.6
2,CCCCC[C@H]1CN(C2CCCCC2)C(=O)[C@@H]1CC(=O)NCc1ccccc1,-67.7
3,COc1ccc(C2c3ccc4ccccc4c3Oc3ncn(CCCN(C)C)c(=N)c32)cc1 (centres unmarked),-76.4
4,CCC(C)COC(=O)C(C#N)c1nc2ccccc2nc1N1CCCCC1 (centres unmarked),-1.25
5,COc1ccccc1NC(=O)Cn1cnc2c(nc3n2CCCCC3)c1=O,-11.4
6,COC(=O)Cn1cnc2scc(-c3ccc(C)cc3)c2c1=O,7.31
7,O=C(CCCc1nc(-c2ccccc2Cl)no1)NCc1cccnc1,-2.1
8,CC(=O)c1ccc(N2CCN(C(=O)Cc3cccs3)CC2)cc1,-33.3
9,C#CCOCCOCCOCCNc1nc(N2CCOCC2)nc(N2CCN(C(=O)CCCCCCCCCCNC(=O)[C@H](CO)n3cc(CCCSC)nn3)CC2)n1,-0.214
10,COc1cc(CC(=O)OCC(=O)Nc2ncc(Cl)cc2Cl)cc(OC)c1OC,7.58
11,CC(C)C(=O)Nc1sc2c(c1C(N)=O)CCN(Cc1ccccc1)C2.Cl,-108
12,CNCc1cc2ccc(C)cc2[nH]c1=O,-33.1
13,COCC(C)NC(=O)/C(=C/c1ccccc1)c1ccccc1 (centres unmarked),-25
14,O=C(O)C1CCCCC1C(=O)Nc1ccccc1Cl (centres unmarked),15.1
15,Cc1nc2nc[nH]n2c(=O)c1NS(C)(=O)=O,4.48
16,COc1ccc(N2CCN(C(=O)CSc3nc4c(c(=O)n(C)c(=O)n4C)n3C(C)C)CC2)cc1,-50.2
17,Cc1nc(SC2CC(=O)N(c3ccccc3)C2=O)nc2c1CCCC2 (centres unmarked),-3.22
18,O=Cc1cn(Cc2ccc(Br)cc2)c2ccccc12,15
19,COc1cc(/C=N/NC(=O)C(=O)NCc2cccnc2)cc(OC)c1OC,5.17
20,Cc1nc(C)c(C(=O)Nc2cccc(C)c2C)o1,-0.939
21,Cc1cc(C)c2c(c1)/C(=N/NC(=O)c1cc(C)oc1C)CCC2,6.66
22,Cc1ccc(OCC(=O)N2CCN(C3=NS(=O)(=O)c4ccccc43)CC2)cc1,-60.8
23,COc1ccc(OC)c(CN2CCC(Cc3ccccc3)CC2)c1.O=C(O)C(=O)O,-69.4

row,Compound,"hERG current change (%, negative = inhibition) at 10uM [%]"
1,Cc1ccc2nc(N(CCCN(C)C)C(=O)c3ccc(Br)s3)sc2c1.Cl,-44.3
2,CC(C)OC(=O)c1cc2c(ccn2-c2ccc(F)cc2)n1CC(=O)N1CCN(C(=O)c2ccco2)CC1,-69.2
3,O=c1[nH]oc2cc(Cl)ccc12,11.3
4,COc1ccc(S(=O)(=O)Nc2ccccc2C(N)=O)cc1OC,10.1
5,Cc1nn(CC(N)=O)c(=O)c2ccccc12,10.6
6,CC(C)C(CO)N1CCN(Cc2ccccc2)CCC1=O (centres unmarked),4.74
7,N#Cc1nc(COc2ccccc2)oc1N1CCN(Cc2ccccc2)CC1,-21.9
8,Cc1ccc(C(=O)Nc2ccccc2N2CCOCC2)cc1S(=O)(=O)N1CCOCC1,-55.3
9,CC(C)CN1CCC(=O)N(CCO)CC1,1.33
10,C=CCNC1=C(Cl)C(=O)c2ccccc2C1=O,4.26
11,CCn1ccnc1CN1CCc2c([nH]c3ccccc23)C1C(C)(C)C (centres unmarked),-59.7
12,CC(C)CC(=O)NC1(C(F)(F)F)C(=O)Nc2c1c(=O)n(C)c(=O)n2C (centres unmarked),10.5
13,COc1ccc(CCNC(=O)C2CCN(C(=O)c3cccs3)CC2)cc1,-0.649
14,O=C(c1ccc2ccccc2c1)N1CCc2ccccc21,3.51
15,O=C(O)c1ccc(N/N=C/c2ccc(OC(=O)c3ccccc3Cl)cc2)cc1,-56
16,COC(=O)c1ccc(CSc2nc(C)nc3c2c(=O)n(C)c(=O)n3C)o1,14.7
17,O=C(Oc1ccc(F)cc1)c1cccnc1,17.1
18,CCCOC(=O)c1ccc(-[n+]2c(-c3ccccc3)cc(-c3ccccc3)cc2-c2ccccc2)cc1.[O-][Cl+3]([O-])([O-])[O-],-77.2
19,CCCCCn1c(=O)c(F)cn(Cc2ccc(OC)c([N+](=O)[O-])c2)c1=O,-56.6
20,CC1CC(C)CN(CCCNC(=O)CN2C(=O)CSc3ccc(S(=O)(=O)N4CCCCC4)cc32)C1 (centres unmarked),-50.2
